Bioassay records: PubChem, National Center for Advancing Translational Sciences (NCATS)
A selection: hits, their analogues and other compounds. The true share with any hit is near 7.3%.
SMN2 splice up – increases expression of the SMN2 splice variant; HEK293 SMN2-luciferase splicing reporter, luminescence, 30-36 h; Potency, µM (highest dose often 46.1 µM), actives largely listed as activators; 210,000 tested, 2.8% active; AID 1458; note: nearly all actives have a fitted effect of over 55% in size
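qHTS luciferase splicing reporter: luminescence rises when SMN2 exon 7 is included in transfected HEK293 cells. Compound exposure lasted 30-36 h at 37C, with 4.5 mM final sodium butyrate as control, followed by a ONE-Glo read.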
FLuc counter – inhibits or activates purified firefly luciferase, miR-21 counter-screen; P08659; purified FLuc, Km substrates, luminescence inhibition; Potency, µM (series often up to 57.5 µM), most hits filed as inhibitors; 360,000 tested, 6.9% active; note: nearly all actives have a fitted effect of over 55% in size
Target sequence (P08659 whole entry, looked up): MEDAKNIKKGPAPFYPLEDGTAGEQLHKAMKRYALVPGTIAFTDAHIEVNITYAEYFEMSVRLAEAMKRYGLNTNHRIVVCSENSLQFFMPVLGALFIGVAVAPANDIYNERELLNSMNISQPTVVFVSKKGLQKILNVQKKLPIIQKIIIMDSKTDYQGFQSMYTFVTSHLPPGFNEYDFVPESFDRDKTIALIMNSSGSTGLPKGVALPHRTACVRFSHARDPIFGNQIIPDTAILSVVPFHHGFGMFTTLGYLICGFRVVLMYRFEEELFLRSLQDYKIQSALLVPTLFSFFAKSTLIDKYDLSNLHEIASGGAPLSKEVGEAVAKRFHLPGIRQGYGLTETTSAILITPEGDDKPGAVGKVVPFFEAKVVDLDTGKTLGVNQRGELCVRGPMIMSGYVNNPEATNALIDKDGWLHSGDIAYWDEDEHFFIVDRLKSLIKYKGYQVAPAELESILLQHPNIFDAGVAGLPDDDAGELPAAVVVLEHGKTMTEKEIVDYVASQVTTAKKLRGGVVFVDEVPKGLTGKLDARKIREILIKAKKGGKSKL
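Purified P. pyralis luciferase, 10 nM final, with Km-level 10 uM D-luciferin and 10 uM ATP in 50 mM Tris acetate pH 7.5, 10 mM Mg acetate, 0.01% Tween-20, 0.05% BSA; 6-point qHTS titration about 60 µM downward; luminescence read.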
Luc counter – blocks Kinase-Glo luciferase, a counter-screen artifact | Q27757 | 200,000 tested, 0.28% active | Potency, µM (doses to about 38.3 µM), actives largely listed as inhibitors | AID 1379 | Kinase-Glo luciferase, ATP luminescence, 8 min; note: nearly all actives have a fitted effect of over 60% in size
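Light output from Kinase-Glo luciferase with luciferin and 10 uM ATP in 50 mM imidazole pH 7.2, KCl, MgCl2, Tween 20, BSA; compound pin-delivered, 8-min ambient incubation, then luminescence read.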
NPC1 prom act – activators of NPC1 promoter | Huh7 NPC1 promoter luciferase reporter, 24 h | Potency, µM (highest dose often 9.22 µM), usual class: activators | 320,000 tested, 2.4% active; note: nearly all actives have a fitted effect of over 60% in size
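Luminescence from an NPC1 promoter-driven luciferase reporter in stably transfected Huh7 cells was measured after 24 h compound treatment at 37 °C, followed by 10 min ambient incubation with luciferase detection reagent.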
Rab9 prom act – activators of Rab9 promoter | Potency, µM (titrated, usually from 9.22 µM), usual class: activators | AID 485297 | Huh7 Rab9 promoter-luciferase reporter, luminescence, 24 h | 320,000 tested, 2.8% active; note: nearly all actives have a fitted effect of over 60% in size
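Luminescence from Amplite-detected luciferase (10 minutes, ambient) reports Rab9 promoter activation. Before that, stable Rab9-luciferase Huh7 cells (1500/well, reduced-serum OP-MEM I plus 10% FBS) were exposed to compound for 24 hours at 37C.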
A number is an active result; n = inactive; u = inconclusive; x = no result shown; ! = not active in a repeat; [ ] = another dose, or the depositor's remark. Calls come from the whole dose curve; as a rule, active = well fitted curve in the direction sought with a large enough effect; inconclusive = small, poorly fitted or top-dose-only effect, or another doubt; inactive = no such curve, though single readings can be large; an effect the other way counts as inactive or inconclusive.

SMILES | SMN2 splice up | FLuc counter | Luc counter | NPC1 prom act | Rab9 prom act
Nc1nc2ccc(OC(F)(F)F)cc2s1 | u | u | n | 10µM! | 10µM!
COc1ccc(C(=O)Nc2ccc(-n3nncc3-c3ccc(OC)c(OC)c3)cc2)cc1 | x | n | x | x | x
CCOC(=O)C1CCN(C(=O)CNC(=O)c2nn(-c3ccc(OC)c(Cl)c3)c(=O)c3ccccc23)CC1 | x | 2.7µM | x | n | n
C=C(C)CSc1nncn1/N=C/c1ccc(OC)cc1 | u | 12µM | n | u | 4µM
COc1cccc(-c2nc(-c3ccc(NC(=O)c4cccnc4)cc3)no2)c1 | n | u | n | u | n
Cn1ncc(Br)c1C(=O)N/N=C/c1ccc(OS(=O)(=O)c2ccccc2)cc1 | n | n | n | n | n
Cc1ccc(NC(=O)Nc2ncccc2C)cc1 | 10µM | 7.6µM | n | 2.8µM | 2µM
Cc1cc2oc(C(=O)Nc3ccc(S(N)(=O)=O)cc3)cc(=O)c2cc1C | n | n | x | x | x
Cc1ccc2nc(C(F)(F)F)c(C#N)c(N)c2c1 | 14µM | n | n | n | n
COC(=O)c1c(C)[nH]c(C=Nc2ccc(OC)cc2)c1C | x | 7.6µM | x | n | n
CC(C)(C)c1ccc(-c2noc(CCC(=O)NCC3CCCO3)n2)cc1 (stereo unspecified) | n | 1.9µM | n | n | n
O=C1c2ccccc2NC(c2cnc3ccccc3n2)N1O (stereo unspecified) | 11.2µM | 2.39µM | n | 1.26µM | 0.891µM
CSc1ccccc1NC(=O)COc1ccc(Cl)cc1C | n | u | n | n | n
CC(C)(C)C(=O)Nc1nc2ccc(S(C)(=O)=O)cc2s1 | 7.9µM | u | n | u | 1.8µM
COC(=O)c1ccc(OCC2c3cc(OC)c(OC)cc3CCN2C(=O)c2ccccc2F)cc1 (stereo unspecified) | x | n | x | x | x
COc1cccc(/C=N/Nc2ncnc3scc(-c4ccccc4)c23)c1OC | n | 12µM | n | n | n
Nc1c(C(=O)Nc2ccccc2Cl)nnn1-c1ccc2c(c1)OCCO2 | x | 1.1µM | x | 0.79µM | 1.1µM
O=C(OCC(=O)N1CCc2ccccc21)c1c2c(nc3ccccc13)CCCCC2 | n | 4.3µM | n | n | n
COc1cccc(-c2nc(-c3ccccc3)no2)c1 | 11µM | u | n | u | u
C=C(C)C(=O)N1CC2(CC(c3cccc(NC(=O)COc4ccc(Cl)cc4)c3)=NO2)C[C@@H]1C(N)=O (stereo partly specified) | x | 12µM | x | n | n
N#CCCn1nnc2ccccc21 | n | n | n | n | n
CCCCNC(=O)Nc1ccccn1 | 5µM | n | n | n | n
Cc1ccc(Cl)cc1N1CCN(C(=O)c2cn(C3CCCCC3)c(=O)c3c2c2ccccc2n3C)CC1 | n | n | x | x | x
Cc1ccc(CNc2ncnc3c2cnn3-c2ccc(Cl)cc2)cc1 | x | n | x | x | x
O=C(Nc1ccccc1OC(=O)c1ccc(Cl)cc1)c1ccc(Cl)cc1 | n | n | n | u | 3.2µM
SMILES | SMN2 splice up | FLuc counter | Luc counter | NPC1 prom act | Rab9 prom act
O=C(N/N=C/c1ccccc1F)NC1CCCCC1 | u | 24µM | n | u | 2.8µM
Cc1cc(N2CCN(C)CC2)nc2ccc(NC(=S)N3CCN(c4ccc(F)cc4)CC3)cc12 | n | n | n | n | n
Cc1ccc(C(=O)O/N=C(\N)Cc2cccs2)c(Cl)c1 | x | 1.2µM | x | 1.6µM | 2µM
CS(=O)(=O)c1nsc2nc(=O)c(/C=C3\C=Nc4ccccc43)c(N)n12 | n | 15µM | n | n | n
Cc1cccc(-n2ncc3c(Nc4c(C)n(C)n(-c5ccccc5)c4=O)ncnc32)c1 | n | n | n | n | n
Cc1cccc(C)c1OCc1cc(=O)n2ccsc2n1 | n | n | x | x | x
O=C(N/N=C/c1cc(Br)c(O)c(Br)c1)c1cc2c(ccc3ccccc32)o1 | x | 3µM | x | n | n
CCN1c2ccccc2-c2nc(SCC(=O)NCc3ccc(Cl)cc3)ncc2S1(=O)=O | x | n | x | x | x
COc1ccc(C(=O)COC(=O)c2nn(C)cc2Cl)cc1 | x | 17µM | x | n | n
CCN(CCCNC(=O)c1nn(-c2ccc(C)cc2)c(=O)c2c1c1ccccc1n2C)c1ccccc1 | n | n | x | x | x
CCC1CN(C(=O)Nc2cccc3c2CCCC3)c2cc(Cl)ccc2O1 (stereo unspecified) | x | n | x | x | x
CCc1ccc(S(=O)(=O)c2nnn3c2nc(NCc2cccc(OC)c2)c2cc(Cl)ccc23)cc1 | n | n | x | x | x
N#C/C(=C(\O)Cc1ccccc1)c1nc2ccccc2[nH]1 | n | n | n | n | n
Cc1cccc(C(=O)NCC(=O)OCc2cc(=O)n3nc(CC(C)C)sc3n2)c1 | x | n | x | x | x
CCc1nc2ccc(C(=O)O)cc2nc1CC | n | 24µM | n | u | u
O=C(/C=C/c1ccccc1[N+](=O)[O-])Oc1ccccc1 | x | 6.75µM | x | n | n
CC(=O)c1cc(NC(=O)c2ccc(C)cc2)c(=O)oc1/C=C/N(C)C | u | 5.4µM | n | n | n
CCN(C(=O)Cn1nnc2sc(-c3ccccc3)cc2c1=O)c1cccc(C)c1 | n | u | x | x | x
Cc1sc2ncnc(NCc3cccs3)c2c1C | n | n | n | n | n
COc1cc2c(cc1OC)C1O[C@](c3ccsc3)(C2)OC2=C1C(=O)OC1(CCCCC1)C2 | x | n[11.5 µM] | x | n[1.84 µM] | n[1.84 µM]
CCC(=O)NCCc1nc2cc(NC(=O)c3cccc([N+](=O)[O-])c3)ccc2n1C | x | u | x | u | 3.5µM
Cc1ccc(-c2cc(C(=O)Nc3ccncc3)c3ccccc3n2)cc1 | x | 10.7µM | x | n | n
CC1(C)C(C(=O)O)N2C(=O)CC2S1(=O)=O (stereo unspecified) | x | x | n | x | x
Cc1ccccc1C(=O)N1CCN(c2ccc(N3CCOCC3)nn2)CC1 | x | n | x | n | n
Cc1ccc(/C=c2\sc3n(c2=O)CN(c2ccc(Br)cc2)CN=3)o1 | n | u | n | n | n
SMILES | SMN2 splice up | FLuc counter | Luc counter | NPC1 prom act | Rab9 prom act
CCc1nnc(NC(=O)c2cc(=O)c3cc(C)c(C)cc3o2)s1 | n | u | x | x | x
Cc1ccccc1OCC(=O)Nc1ccccc1-c1ccccc1 | u | 4.8µM | u | 0.89µM | 0.89µM
COc1ccc(NC(=O)Cn2c(SCc3ccc(C)cc3)nc3cccnc32)c(OC)c1 | x | 1.9µM | x | x | x
Cc1ccc2nc(-c3ccc(NC(=O)CCS(=O)(=O)c4ccccc4)cc3)sc2c1 | x | 10.7µM | n | 0.562µM | 0.316µM
COc1ccccc1C(=O)COC(=O)COc1cccc2c1OC(C)(C)C2 | x | 4.78µM | x | 2µM | 2.51µM
Cc1ccc(NC2=CC(=O)C(=O)c3ccccc32)cc1 | u | 11µM | n | n | n
O=C(CSc1nnc(-c2cccs2)o1)Oc1ccccc1Cl | x | n | x | x | x
O=C(Oc1ccc(N2C(=O)CCC2=O)cc1)c1ccccc1Cl | n | 24µM | n | n | n
Cc1ccc(-c2cn3c(n2)sc2cc(C(=O)NC4CCCCCC4)ccc23)cc1 | x | n | x | x | x
CCc1ccc(Oc2c(C(F)(F)F)oc3c(CN4CCCC(C)C4)c(O)ccc3c2=O)cc1 (stereo unspecified) | n | n | x | x | x
COc1ccc(Nc2nc(C)c(-c3ccccc3)s2)cc1 | u | 7.6µM | n | u | 4µM
O=C1[C@H]2[C@H]3C=C[C@@H](C4[C@H]3[C@@H]3C(=O)N(CN5CCSCC5)C(=O)[C@H]43)[C@H]2C(=O)N1CN1CCSCC1 (stereo partly specified) | n[9.22 µM] | x | n[7.66 µM] | x | x
